Laboratory results as given in PubChem BioAssay AID2517 (National Center for Advancing Translational Sciences (NCATS), 2012).
“And” between values parts separate entries of the source, which are not always exact repeats. Equal values may be shown once. Hit rate of the full screen: of about 350,000 compounds, about 1,200 (0.34%) were called active. Roughly 3% stayed inconclusive and do not appear here. The call rests on the fitted dose curve; in most records, active means well fitted inhibition curve with a large enough effect; inconclusive means small, poorly fitted or top-dose-only effect; inactive means no such curve, though single readings can be large or run the other way. Shown is part of a subset that was picked to be rich in actives.

Target: DNA repair nuclease/redox regulator APEX1 (Homo sapiens) (UniProt P27695)
Sequence (P27695 whole entry, looked up): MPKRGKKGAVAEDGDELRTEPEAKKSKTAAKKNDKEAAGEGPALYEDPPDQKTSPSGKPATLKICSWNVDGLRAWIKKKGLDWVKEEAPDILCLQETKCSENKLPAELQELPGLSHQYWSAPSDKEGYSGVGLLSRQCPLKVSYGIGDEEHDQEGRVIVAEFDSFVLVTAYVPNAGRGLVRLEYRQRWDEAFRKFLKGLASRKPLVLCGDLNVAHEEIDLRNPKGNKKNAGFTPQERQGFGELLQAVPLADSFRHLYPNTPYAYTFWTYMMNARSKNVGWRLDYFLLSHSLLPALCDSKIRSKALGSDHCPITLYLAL
Experiment: qHTS Assay for Inhibitors of the Human Apurinic/apyrimidinic Endonuclease 1 (APE1); further: nearly all actives have a fitted effect of over 55% in size;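 on activity change, negative = inhibition: plate controls were vehicle for no effect and reference inhibitor for full effect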
Conditions: recombinant APE1, TAMRA/BHQ-2 abasic DNA cleavage fluorescence; activity change, negative = inhibition: at 65.8 µM (top of the series)
In short: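 Step 1: APE1 (0.75 nM) with compound, 15 min RT. Step 2: add 50 nM fluorophore/quencher THF duplex. Step 3: three fluorescence reads 60 s apart (525/598 nm); read 3 minus read 1 = reaction progress.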
Potency means the concentration at half of the fitted maximal effect.

Potency, inactive:
COc1cccc([C@@H]2Oc3ccc(Br)cc3C(=O)[C@H]2OC(=O)NCCc2ccc(OC)c(OC)c2)c1
COc1ccc(C2=Nn3c(nnc3-c3ccccc3F)SC2)cc1OC

Potency, active:
Cc1ccc(-c2nc(SCC(=O)Nc3ccccc3OC(F)F)c3c(C)c(C(=O)O)sc3n2)cc1 39.8 µM
COc1ccc2[nH]c3c(C)c4cc[n+](C)cc4c(C)c3c2c1 12.6 µM
COCCNC(=O)Nc1ccc2nc(-c3ccco3)c(-c3ccco3)nc2c1 6.31 µM
c1ccc(CSc2nnc(-c3ccco3)c(-c3ccco3)n2)cc1 10 µM
O=c1nc2s/c(=C\c3ccco3)c(=O)n2nc1Cc1ccccc1 4.47 µM
Cc1ccc(N=C2NC(=O)/C(=C/C=C/c3ccco3)S2)cc1C 28.2 µM
Cc1ccc(C(=O)NNC(=O)c2cc3cc4ccccc4nc3s2)cc1 22.4 µM
CSc1nnc(SCc2nc3sc(C(=O)O)c(C)c3c(=O)[nH]2)s1 25.1 µM
C[N+](C)(CCCCCC[N+](C)(C)CCCN1C(=O)c2cccc3cccc(c23)C1=O)CCCN1C(=O)c2cccc3cccc(c23)C1=O 10 µM and 4.74 µM
CCOC(=O)C1=NO[C@@]2(C=C(Br)C(=O)[C@H]3O[C@H]32)C1 7.94 µM
CN(C(=O)COC(=O)c1cc(-c2ccco2)nc2ccccc12)C1CCS(=O)(=O)C1 (stereo not drawn) 7.94 µM
COc1ccc(Cl)cc1NC(=O)CCS(=O)(=O)c1ccc(Br)cc1 11.9 µM
Oc1ccc(O)c2c(O)cccc12 1.78 µM
Cc1ccc(C(=O)O)cc1-c1ccc(/C=C2\SC(=O)N(CC(=O)Nc3ccc4c(c3)OCO4)C2=O)o1 7.52 µM
O=C(CCNC(=O)c1ccccc1)NN=Cc1ccc(Br)o1 15 µM

Activity change, negative = inhibition, inactive:
Nc1nc2c(nc(Cl)n2C2OC(CO)C(O)C2O)c(=O)[nH]1 (stereo not drawn) 12.3%
Cc1cc(C)cc(C(=O)NC2C(=O)N3C(C(=O)O)=C(CSc4nnc(C)s4)CSC23)c1 (stereo not drawn) 11%
Cn1cc(-c2nc3cnc(N4CCNCC4)nc3n(CCc3ccccc3)c2=O)c2ccccc21 -2.84%
C1CCC2OC2C1 (stereo not drawn) -0.558%
c1ccc2cc(C3=NCCN3)ccc2c1 -6.2%
CO[C@H]1C=CO[C@@]2(C)Oc3c(C)c(O)c4c(O)c(c(/C=N/N5CCN(C)CC5)c(O)c4c3C2=O)NC(=O)/C(C)=C\C=C[C@H](C)[C@H](O)[C@@H](C)[C@@H](O)[C@@H](C)[C@H](OC(C)=O)[C@@H]1C -5.53%
COc1cccc(S(=O)(=O)NCc2ccc(C(=O)NCc3ccccn3)cc2)c1 7.86%
CC[C@H](C)[C@H](NC(=O)[C@H](CCCNC(=N)N)NC(=O)[C@H](CCCNC(=N)N)NC(=O)[C@H](CC(C)C)NC(=O)[C@H](Cc1ccccc1)NC(=O)CNC(=O)CNC(=O)[C@@H](N)Cc1ccc(O)cc1)C(=O)N[C@@H](CCCNC(=N)N)C(=O)N1CCC[C@H]1C(=O)N[C@@H](CCCCN)C(=O)N[C@@H](CC(C)C)C(=O)N[C@@H](CCCCN)C(=O)N[C@@H](Cc1c[nH]c2ccccc12)C(=O)N[C@@H](CC(=O)O)C(=O)N[C@@H](CC(N)=O)C(=O)N[C@@H](CCC(N)=O)C(=O)O -1.98%
C=C[C@](C)(O)CCC1C(=C)CCC2[C@@](C)(CO)CCC[C@@]12C (stereo partly drawn) -0.9%
CCCn1c(C)nc2c(NCCCCN(CC)CC)nc(C)nc21 -4.94%
C=C(C(C)=O)C(O)c1ccc([N+](=O)[O-])cc1 (stereo not drawn) -1.09%
CC(=O)OCC1OC(C#Cc2ccccc2Cl)C=CC1OC(C)=O (stereo not drawn) -9.65% [at 12.4 µM]
S=C(NCCCc1cnc[nH]1)NCCCN(Cc1ccc(Cl)c(Cl)c1)c1ccc(Br)cn1 -1.31%
CC/C=C\C/C=C\C/C=C\C/C=C\C/C=C\C/C=C\CCC(=O)NCCc1ccc(O)c(O)c1 -1.09%
COc1ccc2c(=O)cc(-c3ccccc3)oc2c1O -7.77%
Cn1cccc1C(=O)N1CCC2(CC1)CN(c1cccc(-c3ccccc3)c1)C2 -0.0489%
CCCCC/C=C\C/C=C\CCCCCCCCCC(=O)NCC(=O)O 3.32%
Cc1cccc(-c2cc(=O)c3cc(C)ccc3o2)c1 -8.53%
C=CC1=C2C=C(C3CC3)N(CC(C)C)C=C2C(=O)C(C)(OC(=O)c2ccco2)C1=O (stereo not drawn) -5.75% [at 12.4 µM]
O=C(CCNC(=O)c1ccccc1Cl)NN=Cc1ccco1 -5.79%
O=C(Nc1ccccc1)/C(=C\c1ccco1)NC(=O)c1ccco1 39.5%
COc1ccc2[nH]c(C(=O)N3CCN(C)CC3)c(C)c2c1 -10.7%
COc1ccc(-c2nc3c(c4c2C[C@H](c2ccccc2)OC4)CN(C(=O)c2cccnc2)CC3)c(C)c1 -2.55% [at 12.4 µM]
CC/C=C/C/C=C/C/C=C/CCCCCCCC(=O)OCC -3.48%
CN[C@@H]1[C@H](O[C@H]2[C@H](O[C@H]3[C@H](O)[C@@H](O)[C@H](N=C(N)N)[C@@H](O)[C@@H]3N=C(N)N)O[C@@H](C)[C@]2(O)CO)O[C@@H](CO)[C@H](O)[C@H]1O 0.585%
O=C1N[C@@H](c2ccccc2)COC(=O)[C@H](Cc2ccc(F)cc2)C/C=C\C[C@@H]1CC(=O)N(CCO)Cc1ccccc1 27.2%
Cc1cccc2c3c(ccc12)C1=C(C(=O)C3=O)C(C)CO1 (stereo not drawn) 9.79%
O=C(OCC(COC(=O)c1ccccc1)(COC(=O)c1ccccc1)COC(=O)c1ccccc1)c1ccccc1 5.41%
O=c1c(-c2cc(F)cc(F)c2)nc2cnc(Oc3ccccc3)nc2n1C[C@H]1CCCO1 3.92%
Cc1nn(CC(=O)Nc2ccc3c(c2)OCO3)c(C)c1[N+](=O)[O-] 2.88%
O=c1c(-c2ccc(F)cc2)nc2cnc(N3CCNCC3)nc2n1Cc1cccs1 12.1%
CC(C)(C)n1ncc2c(=O)n(Cc3ccc(C(=O)c4ccccc4)cc3)cnc21 -0.344%
CCCCC[C@H](O)/C=C/[C@@H]1[C@@H](CC(=O)CCC(=O)O)[C@@H](O)C[C@H]1O 1.56%
O=C(CCc1n[nH]c(=O)[nH]c1=O)N/N=C/c1ccc(Br)o1 -7.77%
CC(C)[C@@H](OCc1ccccc1)[C@H](C)/C=N\OC[C@@H](C)[C@H](OCc1ccccc1)C(C)C -2.11% [at 12.4 µM]
CCCn1c(-c2ccc(F)cc2)nc2c(NC3CCN(Cc4ccccc4)C3)nc(C)nc21 (stereo not drawn) 7.5%
NC(=O)c1sc(-c2ccsc2)cc1N 1.82%
CCOC(=O)C1=C(C)N=C2c3ccccc3C(=O)C2C1c1ccc(Br)cc1 (stereo not drawn) -2.57%
C=C1CCN(C(CC(C)C)C(=O)N2CCOCC2)S(=O)(=O)c2ccccc21 (stereo not drawn) 2.97%
CS(=O)(=O)NC(=O)CCC/C=C\C[C@H]1C(=O)C[C@@H](O)[C@@H]1/C=C/[C@H](O)COc1ccccc1 1.1%
CCOC(=O)C1=NOC(Cn2cc(C(C)=O)c(=O)[nH]c2=O)C1 (stereo not drawn) 1.23%
O=C(O)CC(C(=O)O)C(CC(=O)O)C(=O)O (stereo not drawn) 15.8%
O=C(CSc1nc2ccccc2c(=O)[nH]1)Nc1nc(-c2ccc(Br)cc2)cs1 -13.4%
COc1ccc(/C=C(\C#N)C(=O)OCC(=O)N(C)C2CCS(=O)(=O)C2)cc1 (stereo not drawn) -0.493%
O=C(c1csnn1)N1CCC[C@@]2(CCN(c3cccc(-c4ccccc4)c3)C2)C1 1.07%
OC[C@H]1O[C@@H](n2cnc3c(N[C@H]4CC5CCC4C5)ncnc32)[C@H](O)[C@@H]1O (stereo partly drawn) 13.8%
COc1cccc(-c2cc(NCCc3c[nH]c4ccc(OC)cc34)ncn2)c1 3.71%
COC(=O)C/C=C/[C@@H](C)[C@H](NC(=O)OCC(Cl)(Cl)Cl)c1ccccc1 3.41%
COCCNC(=O)c1snc2ccc(Cl)cc12 -2.23%
Cc1ccc(-c2nn(-c3ccccc3)cc2/C=C2\SC(=S)N(CCCCCC(=O)O)C2=O)o1 -84.3%
CCOC(=O)c1ccc[n+](CC(=O)Nc2ccccc2OC(F)F)c1 0.0835%
COc1ccccc1NC(=O)CSc1nc2sc3c(c2c(=O)n1-c1ccccc1)CCN(C)C3 34.8%
O=C(O)c1ccc(/C=C2/SC(=S)N(c3cccc(C(F)(F)F)c3)C2=O)cc1 20.2%
CC/C=C\C/C=C\C/C=C\C/C=C\C/C=C\C/C=C\CCC(=O)NC(C)C(=O)O (stereo not drawn) -0.719%
Cc1ccc(C(=O)NNc2ncnc3ccccc23)cc1 8.13%
CC(=O)Oc1c2c(c3c(c1CC=C(C)C)O[C@@]14C(=CC5CC1C(C)(C)OC4(C/C=C(\C)C(=O)O)C5=O)C3=O)OC(C)(CCC=C(C)C)C=C2 (stereo partly drawn) -5.43%
O=C(Nc1nc(-c2ccco2)c(-c2ccco2)s1)c1ccco1 11.9%
CC(C)C1=CC2=CC[C@@H]3[C@](C)(CO)CCC[C@]3(C)C2CC1 (stereo partly drawn) 0.19%
CCCCCCCC/C=C\CCCCCCCC(=O)NCC(=O)O 4.31%
COc1ccc(C(=O)N2CCC3(CC2)CCN(c2ccccn2)CC3)cc1 4.46%
CCCCC/C=C\C/C=C\CCCCCCCCCC(N)=O 3.71%
CC(C)C(=O)Nc1c(O)c2ccccc2[nH]c1=O -2.89%
Cc1ccc(C(=O)Nc2ccc3c(c2)OCO3)cc1S(=O)(=O)N1CCCCC1 -8.39%
C/C=C/C1=C(C(=O)O)N2C(=O)[C@@H](NC(=O)[C@H](N)c3ccc(O)cc3)[C@H]2SC1 0.591%
CC[C@H](C)[C@@H](NC(=O)O[C@@H]1C(=O)c2cc(OC)ccc2O[C@H]1c1cccc(OC)c1)C(=O)OC -2.71%
Cc1ccc(NC(=O)O[C@@H]2C(=O)c3cc(Br)ccc3O[C@H]2c2ccc3c(c2)OCO3)cc1Br 0.243%
CC(C)C[C@@H](CC(=O)N[C@@H](CCC(=O)O)CC(=O)O)NC(=O)[C@@H]1CCCC[C@H]1NC(=O)C[C@@H](NC(=O)C[C@H](Cc1c[nH]c2ccccc12)NC(=O)[C@@H]1CCCC[C@H]1N)C(C)C -3.05%
C=C1C(=O)C23C(O)C1CCC2[C@]12COC3(O)C(O)C1C(C)(C)CC[C@H]2O (stereo partly drawn) -2.57%
O=C1CSc2ccc(C(=O)NCc3ccccn3)cc2N1 6.27%
O=C(Cc1c(O)c2ccccc2[nH]c1=O)NCc1ccccc1 -2.72%
NC(=O)C1CCN(c2nc(-c3cccc(F)c3)cs2)CC1 16.9%
